Consider 16 compounds from PMC11062922 (Nature Chemical Biology, 2023).

Where two headings read alike, the source gives them in different places.

Set-up in all cases: species or system human, MV4-11 + K-562 + COLO205 + SK-N-BE2 + OVCAR-8
In one experiment the test system is BTK. To be noted: read-out: apparent Kd, n = 1.
The next experiment deals with CSK. To be noted: read-out: apparent Kd, n = 1.
Another experiment concerns DDR1. As to conditions: read-out: apparent Kd, compound concentrations: 100 nM and 1000 nM (sheet 'Samples'), n = 1.
In another experiment the test system is EGFR. As to conditions: read-out: apparent Kd, compound concentrations: 100 nM and 1000 nM (sheet 'Samples'), n = 1.
For the next experiment, the system named is FRK. To be noted: read-out: apparent Kd, compound concentrations: 100 nM and 1000 nM (sheet 'Samples'), n = 1.
A further experiment deals with LYN. To be noted: read-out: apparent Kd, compound concentrations: 100 nM and 1000 nM (sheet 'Samples'), n = 1.
A further experiment deals with SRC. As to conditions: read-out: apparent Kd, compound concentrations: 100 nM and 1000 nM (sheet 'Samples'), n = 1.
For the next experiment, the system named is ACAD11. To be noted: read-out: apparent Kd, n = 1.
In the next experiment the test system is DYRK1A. As to conditions: read-out: apparent Kd; compound concentrations:100 nM and 1000 nM (sheet 'Samples'); n = 1.
The test system of another experiment is FLT3. As to conditions: read-out: apparent Kd, n = 1.
Another experiment concerns GSK3A. To be noted: read-out: apparent Kd, n = 1.
In another experiment the test system is GSK3B. As to conditions: read-out: apparent Kd, n = 1.
Another experiment deals with EPHA1. To be noted: read-out: apparent Kd, n = 1.
The subject of a further experiment is TNK2. As to conditions: read-out: apparent Kd, n = 1.
The subject of a further experiment is ACVR1B. To be noted: read-out: apparent Kd, compound concentrations: 100 nM and 1000 nM (sheet 'Samples'), n = 1.
The test system of the next experiment is SIK2. As to conditions: read-out: apparent Kd; compound concentrations: 100 nM and 1000 nM (sheet 'Samples'), CATDS: 1.1089332631068699E-2; n = 1.
The next experiment has as its system ACVR1. As to conditions: read-out: apparent Kd; compound concentrations: 100 nM and 1000 nM (sheet 'Samples'), CATDS: 2.7247604336379499E-2; n = 1.
The test system of the next experiment is AKT2. As to conditions: read-out: apparent Kd, n = 1.
For the next experiment, the system named is MAPK14. As to conditions: read-out: apparent Kd, n = 1.
A further experiment concerns ZAK. To be noted: read-out: apparent Kd, n = 1.
Where [1] appears, read: compound concentrations:100 nM and 1000 nM (sheet 'Samples').

Turning to `CN1CCc2ccc(Nc3nccc(-c4c(-c5cccc(NC(=O)c6c(F)cccc6F)c5)nc5ccccn45)n3)cc2C1.Cl` [GSK1010829B], the potency estimated from few doses is 497 nM with BTK (compound concentrations: 100 nM and 1000 nM (sheet 'Samples'), CATDS: 5.3394659124358E-2); 1380 nM with CSK (compound concentrations: 100 nM and 1000 nM (sheet 'Samples'), CATDS: 3.4286589805654001E-2); 1010 nM in the experiment on DDR1 (CATDS: 3.8396909039531198E-2); 1570 nM in the experiment on EGFR (CATDS: 3.29518195590447E-2); 770 nM in the experiment with FRK (CATDS: 4.3093308654231798E-2); 403 nM in the experiment on LYN (CATDS: 6.0028262979631E-2). The potency estimated from few doses in the experiment on SRC (CATDS: 5.29363400907749E-2) is 505 nM.

Turning to `N#Cc1cccc(Nc2nccc(-c3cnn4ncccc34)n2)c1` [GW778894X], the potency estimated from few doses was 228 nM in the experiment with ACAD11 (setting [1]); 35.9 nM with DYRK1A; 137 nM in the experiment on FLT3 (setting [1]); 28.3 nM with GSK3A (setting [1]); 21.2 nM in the experiment with GSK3B (compound concentrations: 100 nM and 1000 nM (sheet 'Samples'), CATDS: 5.9931823260346899E-2).

As for `O=S(=O)(c1ccc(-c2ccnc3[nH]ccc23)cc1)N1CCCC1` [GSK846226A], in the experiment on ACAD11 (setting [1]), the potency estimated from few doses is 693 nM.

As to `CC(=O)c1c(-c2ccncc2)[nH]c(-c2ccncc2)c1C` [GW493036X], the values for the potency estimated from few doses in the experiment on DYRK1A, in the experiment on GSK3A (setting [1]) and in the experiment on GSK3B (setting [1]) were 53.7 nM, 400 nM and 535 nM, respectively.

Consider `CN(C)Cc1ccc(-c2ccc3c(Nc4ccc(Oc5ccccn5)cc4)ccnc3c2)o1` [GW567148X], for which the potency estimated from few doses is 1760 nM in the experiment on CSK (compound concentrations: 100 nM and 1000 nM (sheet 'Samples'), CATDS: 1.6993908707239901E-2); 577 nM with EPHA1 (compound concentrations: 100 nM and 1000 nM (sheet 'Samples'), CATDS: 2.4503846064608301E-2); 433 nM in the experiment with FLT3 (compound concentrations: 100 nM and 1000 nM (sheet 'Samples'), CATDS: 2.7806184989220401E-2); 850 nM with FRK (CATDS: 2.1087873700944799E-2); 736 nM in the experiment with GSK3A (compound concentrations: 100 nM and 1000 nM (sheet 'Samples'), CATDS: 2.2236241466677201E-2); 1300 nM in the experiment with GSK3B (compound concentrations: 100 nM and 1000 nM (sheet 'Samples'), CATDS: 1.84231194054994E-2). Besides, the potency estimated from few doses was 499 nM with LYN (CATDS: 2.6094910864106001E-2); 297 nM in the experiment with SRC (CATDS: 3.3500581656618303E-2); 386 nM in the experiment with TNK2 (compound concentrations: 100 nM and 1000 nM (sheet 'Samples'), CATDS: 2.9353794658715598E-2).

In the case of `COc1cc2ncn(-c3cc(OCCCc4ccccc4)c(C(N)=O)s3)c2cc1OC` [GSK205189A], the potency estimated from few doses with GSK3A (setting [1]) was 575 nM; in the experiment with GSK3B (setting [1]), 1110 nM; with TNK2 (setting [1]), 48.2 nM.

With `CNC(=O)c1ccccc1Nc1nc(Nc2cccc(CS(C)(=O)=O)c2)ncc1C.O=CO` [GSK1520489A], the potency estimated from few doses in the experiment on ACVR1B (CATDS: 1.2545717700139699E-2) is 511 nM; with BTK (compound concentrations: 100 nM and 1000 nM (sheet 'Samples'), CATDS: 3.3529613297139299E-2), 46.5 nM; in the experiment on DDR1 (CATDS: 1.3625362720769099E-2), 389 nM; in the experiment on EGFR (CATDS: 1.37119506592154E-2) it was 382 nM; with EPHA1 (compound concentrations: 100 nM and 1000 nM (sheet 'Samples'), CATDS: 4.9501189051371401E-2), 23.8 nM; in the experiment on FLT3 (compound concentrations: 100 nM and 1000 nM (sheet 'Samples'), CATDS: 1.2283454590930699E-2), 550 nM. Moreover, the potency estimated from few doses in the experiment on FRK (CATDS: 1.0457896251618699E-2) is 1050 nM; with LYN (CATDS: 1.17680848685595E-2), 643 nM; in the experiment on SIK2 it was 813 nM; in the experiment with SRC (CATDS: 1.1920002971419799E-2), 613 nM.

Consider `CN1CCN(Cc2ccc(-c3ccc4c(Nc5ccc(Oc6ccccn6)cc5)ccnc4c3)o2)CC1` [GW567140X], for which the potency estimated from few doses is 1180 nM with EGFR (CATDS: 3.6910458353503803E-2); 760 nM in the experiment with EPHA1 (compound concentrations: 100 nM and 1000 nM (sheet 'Samples'), CATDS: 4.2699834629257603E-2); 368 nM in the experiment with FLT3 (compound concentrations: 100 nM and 1000 nM (sheet 'Samples'), CATDS: 5.7646545219248203E-2); 1260 nM in the experiment on FRK (CATDS: 3.6217931786021701E-2); 1330 nM in the experiment with LYN (CATDS: 3.5611600643533602E-2); 573 nM with SRC (CATDS: 4.7577990075445997E-2). The potency estimated from few doses with TNK2 (compound concentrations: 100 nM and 1000 nM (sheet 'Samples'), CATDS: 4.3541420759690502E-2) was 720 nM.

For `O=S(=O)(CCOCc1ccc(-c2ccc3ncnc(Nc4ccc(OCc5cccc(F)c5)c(Cl)c4)c3c2)o1)c1ccccc1` [GW615311X], the potency estimated from few doses in the experiment on ACAD11 (compound concentrations: 100 nM and 1000 nM (sheet 'Samples'), CATDS: 2.2498747845654098E-2) was 2280 nM; in the experiment on ACVR1B (CATDS: 3.6359113991721197E-2), 818 nM; in the experiment on ACVR1, 1430 nM; with AKT2 (compound concentrations: 100 nM and 1000 nM (sheet 'Samples'), CATDS: 2.19467490651379E-2) it was 2450 nM; in the experiment with CSK (compound concentrations: 100 nM and 1000 nM (sheet 'Samples'), CATDS: 2.6624527430589399E-2), 1510 nM; in the experiment on EGFR (CATDS: 3.2602064025644098E-2) it was 997 nM. Besides, the potency estimated from few doses is 1220 nM with FRK (CATDS: 2.9445586686104801E-2); 1290 nM in the experiment on MAPK14 (compound concentrations: 100 nM and 1000 nM (sheet 'Samples'), CATDS: 2.8626143180457999E-2); 1250 nM in the experiment on SRC (CATDS: 2.9038399213399499E-2).

Regarding `COc1cc2ncn(-c3cc(OCc4ccncc4)c(C(N)=O)s3)c2cc1OC` [GSK336313A], in the experiment on ACAD11 (setting [1]), the potency estimated from few doses is 1400 nM.

For `CC(=O)N1CCN(c2ccc(Nc3nccc(-c4sc(C(C)C)nc4-c4cccc(NS(=O)(=O)c5ccccc5)c4)n3)cn2)CC1` [GSK1645872A], the potency estimated from few doses in the experiment on EGFR (CATDS: 3.0506753540730399E-2) is 710 nM; with ZAK (compound concentrations: 100 nM and 1000 nM (sheet 'Samples'), CATDS: 2.8355440499728699E-2), 855 nM.

`Nc1nc(N)c2nc(-c3ccccc3)[nH]c2n1` [SKF-12778]: the potency estimated from few doses with ACAD11 (setting [1]) was 1290 nM; in the experiment with AKT2 (setting [1]) it was 1570 nM; in the experiment with BTK (setting [1]), 1330 nM; with FLT3 (setting [1]) it was 1070 nM; with MAPK14 (setting [1]), 973 nM.

With `CC(C)c1nc(-c2cccc(NS(=O)(=O)c3c(F)cccc3F)c2F)c(-c2ccnc(Nc3ccc(N4CCOCC4)nc3)n2)s1` [GSK2008607A], the potency estimated from few doses is 1030 nM in the experiment with BTK (compound concentrations: 100 nM and 1000 nM (sheet 'Samples'), CATDS: 2.19270493489029E-2); 262 nM in the experiment on CSK (compound concentrations: 100 nM and 1000 nM (sheet 'Samples'), CATDS: 4.1008032947333198E-2); 679 nM in the experiment on EPHA1 (compound concentrations: 100 nM and 1000 nM (sheet 'Samples'), CATDS: 2.5663443213215401E-2); 715 nM with LYN (CATDS: 2.5134529621639101E-2); 355 nM in the experiment on TNK2 (compound concentrations: 100 nM and 1000 nM (sheet 'Samples'), CATDS: 3.47729479590888E-2).

Consider `CC(C)c1nc(-c2ccc(F)c(NS(=O)(=O)c3c(F)cccc3F)c2)c(-c2ccnc(Nc3ccc(N4CCOCC4)nc3)n2)s1` [GSK1804250A], for which the potency estimated from few doses with CSK (setting [1]) is 442 nM; with EPHA1 (setting [1]) it was 548 nM; with TNK2 (setting [1]), 232 nM; in the experiment on ZAK (setting [1]), 1410 nM.

On to `Cn1cc(-c2ccc3c(c2)CCN3C(=O)Cc2cc(F)cc(C(F)(F)F)c2)c2c(N)ncnc21` [GSK2635225A], for which the potency estimated from few doses in the experiment with AKT2 (compound concentrations: 100 nM and 1000 nM (sheet 'Samples'), CATDS: 0.123001791308401) was 1850 nM.

Take `CC(=O)N1CCN(c2ccc(Nc3nccc(-c4sc(C(C)C)nc4-c4cccc(NS(=O)(=O)c5cccc(Cl)c5)c4)n3)cn2)CC1` [GSK1660437A]: the potency estimated from few doses with CSK (compound concentrations: 100 nM and 1000 nM (sheet 'Samples'), CATDS: 5.27130468240418E-2) was 741 nM; in the experiment with ZAK (compound concentrations: 100 nM and 1000 nM (sheet 'Samples'), CATDS: 3.4947671861574499E-2), 2310 nM.
